From PubChem
CHOP inh: inhibitors of CHOP promoter induction, primary screen, cell-based, unfolded protein response, luciferase reporter. inhibition, % at 10 µM. CHO-K1 CHOP-promoter luciferase, tunicamycin-induced, 15-18 h. 3.8% of 220,000 active;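 active means compounds that reduced the stress-induced luciferase reporter signal by more than about 70% of percent inhibition, limit read from the data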;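 further: 0% = tunicamycin plus vehicle and 100% = wells without tunicamycin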
Arbovirus inh: antivirals against arbovirus infection, primary screen, cell-based, full library, 10K replicate subset; arbovirus infection cell-based antiviral screen; inhibition, % at 10 µM; 0.37% of 200,000 active; in the data active means inhibition above about 30%
Lmaj promast: Leishmania major promastigote growth inhibition, primary screen | Leishmania major promastigotes, resazurin fluorescence viability | inhibition, % at 10 µM | 9% of 200,000 active; in the data active means inhibition above about 50%;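 further: promastigotes grown with compound for 44 hours at 28 °C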
WT yeast gro inh: growth inhibition of WT strain, primary screen, mitochondrial fusion inhibitor project, WT and mutant strains, chemical genetic; mitochondrial fusion phenotypic screen; inhibition, % at 10 µM; 2.1% of 190,000 active; AID 1362, 2008; in the data active means inhibition above about 58%; tested in S. cerevisiae
Lmaj promast 1uM: Leishmania major promastigote growth inhibition, confirmation, 1 µM repeat of primary hits | shares compounds with Lmaj promast | L. major promastigote growth, resazurin fluorescence, 48 h | inhibition, % at 1 µM | 13% of 1,100 active;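 active means inhibition above about 50% in both repeat tests, limit read from the data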
CHOP inh conf: retest of CHOP induction inhibitors, confirmation, cell-based. shares compounds with CHOP inh. CHO-CHOP promoter luciferase reporter, tunicamycin-induced, luminescence. inhibition, % at 10 µM. 45% of 2,100 active. AID 504437, 2011;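 active means mean of three repeat readings of reporter signal inhibition above a set limit, cut at about 70% in these data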;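 further: 0% = tunicamycin plus vehicle and 100% = wells lacking tunicamycin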
The depositor's hits bear a star; / = not tested or not shown. This is a sample that favours compounds with a hit; in the whole collection about 12% have one here.

SMILES	CHOP inh	Arbovirus inh	Lmaj promast	WT yeast gro inh	CHOP inh conf	others
COC(=O)[C@]12OC[C@]34C([C@@H](O)[C@@H]1O)[C@]1(C)CC(=O)C(O)=C(C)[C@@H]1C[C@H]3OC(=O)[C@H](O)[C@@H]24 (stereo partly drawn)	104*	/	/	/	108*
O=C(CSC1c2ccccc2-c2ccccc21)N/N=C/c1ccccc1O	100*	-20	100*	8	118*
COc1cc(C=C2C(=O)NC(=O)NC2=O)ccc1O	13	/	/	/	/
C[C@@]1(CO)[C@H](O)CC[C@@]2(C)[C@H]1CC[C@H]1C[C@@H]3C[C@@]12CC[C@]3(O)CO	45	-22	100*	-24	/	Lmaj promast 1uM=95*
C1=C(c2c[nH]c3ccccc23)CCNC1	77*	8	100*	-20	/	Lmaj promast 1uM=47
O=C1NC(=O)C(=Cc2ccc(-c3cc(Cl)ccc3[N+](=O)[O-])o2)C(=O)N1	105*	-2	64*	-10	-60
CCOc1ccc(N2C(=O)/C(=C\c3cccs3)C(=O)NC2=S)cc1	106*	-1	100*	18	-100
COC(=O)C[C@]1(C(=O)OC)CN(C#N)N(c2ccc(Cl)cc2)C12c1ccccc1-c1ccccc12	/	-32	100*	22	129*
O=C1NC(=O)C(=Cc2ccc(SC3CCCCC3)o2)C(=O)N1	108*	13	7	-14	55
Cc1ccc2c(c1)CC1(CN2C)C(=O)NC(=O)N(c2ccc(C)c(C)c2)C1=O (stereo not drawn)	39	10	-5	6	/
C/C=C(\C)C(=O)OC1C(C)=C2C(C1OC(=O)CCCCC)C(C)(OC(C)=O)CC(OC(=O)CCC)C1(O)C2OC(=O)C1(C)O (stereo not drawn)	105*	/	/	/	125*
CCC(=NCCO)c1c(O)n(C2CCCCC2)c(=O)[nH]c1=O	14	14	3	0	/
Fc1ccc(C2NCCc3[nH]cnc32)cc1 (stereo not drawn)	-20	0	-7	-10	/
COC(=O)C(O)(c1ccc(N(C)C(=O)COc2ccccc2)cc1)C(F)(F)F (stereo not drawn)	3	2	-5	3	/
Cc1cccc(N2C(=O)NC(=O)/C(=C\c3ccc4c(c3)CCCN4Cc3ccccc3)C2=O)c1	20	15	10	23	/
CCC(C)NC(=O)c1c(N)n(CC2CCCO2)c2nc3ccccc3nc12 (stereo not drawn)	96*	-14	67*	23	103*
CN(C)C(=O)Oc1ccc(OCc2nc3ccccc3[nH]2)cc1	32	-7	-12	58	/
CC12NC(Cc3ccccc31)c1ccccc12 (stereo not drawn)	-21	/	/	/	/
O=C(c1ccc(N2CCCCCC2)c([N+](=O)[O-])c1)N1CCC2(CC1)OCCO2	19	-3	2	-4	/
Cc1ccc(-c2nn(Cc3ccccc3)cc2C=O)cc1C	8	6	54*	5	/	Lmaj promast 1uM=-7
c1cc(C2N3CCCN2CC3)ccn1 (stereo not drawn)	-4	/	/	/	/
Cc1ccc(NP(=O)(Oc2ccccc2F)Oc2ccccc2F)cc1	98*	-29	13	6	101*
CCn1ccnc1CN1CCCC(C(=O)c2cc(Cl)ccc2OC)C1 (stereo not drawn)	8	13	11	4	/
CC(C)CNP(=S)(c1ccccc1)C(C)(C)C (stereo not drawn)	1	/	/	/	/
c1ccc(-c2cc(-c3ccccc3)[n+](-c3ccccc3)c(-c3ccccc3)c2)cc1	4	/	/	/	/
SMILES	CHOP inh	Arbovirus inh	Lmaj promast	WT yeast gro inh	CHOP inh conf	others
CCOC(=O)c1c(-n2c(C)cc(C=C3C(=O)NC(=O)NC3=O)c2C)sc2c1CCCC2	96*	-24	84*	-18	42
C[C@H]1C[C@@H](C)C(=O)[C@@H]([C@H](O)CC2CC(=O)NC(=O)C2)C1	103*	2	100*	81	110*	Lmaj promast 1uM=100*
Cc1cc(C)cc(N2C(=O)NC(=O)/C(=C\C=C\c3ccco3)C2=O)c1	107*	1	99*	8	-16
COP(=O)(OC)/C(C=O)=N/Nc1ccc([N+](=O)[O-])cc1	10	4	-12	-5	/
CCOC(=O)C1(CCOc2ccccc2)CCN(Cc2ccc(C)s2)CC1	101*	11	81*	26	57
N=C(N)c1c(O)n(C2CCCCC2)c(=O)n(C2CCCCC2)c1=O	108*	-22	42	96*	73*
Cc1ccc2[nH]c(=S)n(-c3cccnc3)c(=O)c2c1	7	/	/	/	/
CN(C)c1ccc(C=C2C(=O)NC(=S)NC2=O)cc1[N+](=O)[O-]	-9	-6	-3	-12	/
O=P(Nc1cccnc1)(Oc1ccccc1)Oc1ccccc1	41	7	93*	-9	/	Lmaj promast 1uM=30
FC(F)(F)c1ccc2c(c1)N(CCCN1CCN(CCCl)CC1)c1ccccc1S2	67	-43	100*	16	/	Lmaj promast 1uM=-10
CCc1ccc(NP(=O)(Oc2ccccc2F)Oc2ccccc2F)cc1	98*	-17	22	62*	102*
O=C1NC(=O)N(Cc2ccccc2)C(=O)/C1=C\c1ccco1	106*	5	-1	10	-47
O=P(O)(O)C(Cl)(Cl)P(=O)(O)O	2	/	/	/	/
Cc1ccc(N2C(=O)NC(=O)/C(=C/c3cnn(-c4ccc(C)cc4)c3)C2=O)cc1	102*	5	85*	-7	-79
O=C1NC(=O)N(c2ccccc2)C(=O)/C1=C\c1ccc([N+](=O)[O-])s1	45	/	/	/	/
COC(=O)[C@@H]1[C@@H](C(=O)OC)C2(c3ccccc3-c3ccccc32)N(c2ccc(Cl)cc2)N1C#N	109*	-35	74*	51	124*	Lmaj promast 1uM=57*
Fc1ccccc1N1CCN(Cc2c(F)cccc2F)CC1	-35	2	0	-3	/
CCCCn1c(N)c(C(=O)NCCN2CCOCC2)c2nc3ccccc3nc21	28	9	5	4	/
Cc1ccc(-n2c(O)c(C=NCc3ccco3)c(=O)[nH]c2=S)cc1C	16	/	/	/	/
O=[N+]([O-])c1cc(F)c(N2CCCC2)cc1Br	68	20	-9	-8	/
CCc1ccc(/C=C(/C#N)C(N)=S)cc1	20	3	50*	10	/	Lmaj promast 1uM=-19
CNCCCc1ccccc1	-25	-1	-5	-8	/
CP(=O)(O)C1=CCNCC1	1	/	/	/	/
CCCCCCn1c(=O)c(C(=O)Nc2cnccn2)c(O)c2ccccc21	96*	-21	100*	11	120*
CN1C2CCC1/C(=C/c1ccccn1)C(=O)/C2=C\c1ccccn1	108*	-36	100*	81*	111*
CN(C)C(=S)SSC(=S)N(C)C	106*	-30	101*	95	-134	Lmaj promast 1uM=99*
CC#CP(=O)(OC)C(O)(CF)c1ccccc1 (stereo not drawn)	-22	5	-1	-6	/
Oc1ccc2c3c1O[C@H]1c4oc5ccccc5c4C[C@@]4(O)C(C2)N(CC2CC2)CCC314 (stereo partly drawn)	-23	/	/	/	/
CCN1C(=O)C(=Cc2ccc(C)s2)C(=O)N(CC)C1=S	106*	0	84*	-1	-23
